The panel holds about 83,000 compounds, 20% with a hit somewhere; the sample as a whole holds those more often.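 Step 1: grow cells in 96-well plates. Step 2: add test compound at a single concentration. Step 3: incubate 48 h. Step 4: record percent growth.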 Activity calls are given as the source filed them. How the source made its calls: active means growth percent below 10; inactive means the rest.
These compounds were tested on HCT-116 colon (assay: NCI-60 one-dose screen, 48 h (100 = growth as untreated, 0 = no growth, -100 = all killed)). Settings: 10 µM.

| SMILES | growth |
| --- | --- |
| COc1cc2ncnc(NC3CCC(O)CC3)c2cc1OC (stereo not given) | 91.4% (inactive) |
| COc1cc(C)ccc1Oc1nc(Nc2ccc(N3CCOCC3)cc2)ncc1NC(=O)Nc1cc(C(F)(F)F)cc(C(F)(F)F)c1 | 22.6% (inactive) |
| CCC(C)[C@H](NC(C)=O)C(=O)N[C@@H](CCCNC(=N)N)C(=O)N[C@@H](CCCCN)C(=O)N[C@@H](CC1CCC(O)CC1)C(=O)NC(C(=O)N[C@@H](CCSC)C(=O)N[C@@H](CCCNC(=N)N)C(=O)N[C@@]1(C)CCC/C=C\CCC[C@@](C)(C(=O)NC(C(=O)N[C@@H](CCC(=O)O)C(=O)N[C@@H](CC(C)C)C(=O)N[C@H](C(=O)N[C@@H](CCC(=O)O)C(N)=O)C(C)C)[C@@H](C)O)NC(=O)[C@H](CCC(N)=O)NC(=O)[C@H](CC(C)C)NC(=O)[C@H](CC(C)C)NC1=O)[C@@H](C)O (stereo not given in full) | 89.1% (inactive) |
| CN1C(=O)C2(Nc3cc(Cl)ccc3S2)c2cc(Cl)ccc21 (stereo not given) | 82.9% (inactive) |
| CC(=O)Nc1ccc2c(c1)C(=O)c1cccc(C(=O)O)c1-2 | 105% (inactive) |
| O=C(CNc1nnc(-c2cccnc2SCc2ccccc2)s1)Nc1nc(Cl)cc(Cl)n1 | 106% (inactive) |
| CCOC(=O)c1cc(C(=O)c2cc(OC)c(OC)c(OC)c2)n2nc(C)ccc12 | 14.7% (inactive) |
| COc1cc(/C=C/c2cc(/C=C/c3ccc(O)c(OC)c3)[nH]c(=O)n2)ccc1O | 34.7% (inactive) |
| O=C1CSC(=S)N1/N=C/c1ccc(Cl)s1 | 107% (inactive) |
| COc1ccc(-c2onc(N)c2-c2cc(OC)c3c(c2)OCO3)cc1 | 15.5% (inactive) |
| COc1cc(/C=C/c2cc(/C=C/c3ccc(O)c(OC)c3)n(C(=O)Nc3ccc(C)cc3)n2)ccc1O | 1.6% (active) |
| COc1cc(NC(=O)Nc2cnc(Nc3ccc(N4CCOCC4)cc3)nc2Oc2cccc(OC)c2)cc(OC)c1 | 32.4% (inactive) |
| CC(=O)N[C@H](C(=O)N[C@@H](CCCNC(=N)N)C(=O)N[C@@H](CCCCN)C(=O)N[C@@H](CCCNC(=N)N)C(=O)NC(C(=O)N[C@@H](CC(C)C)C(=O)N[C@@H](CCCNC(=N)N)C(=O)N[C@@]1(C)CCC/C=C\CCC[C@@](C)(C(=O)N[C@@H](CCCNC(=N)N)C(=O)N[C@@H](CCC(=O)O)C(=O)N[C@@H](CC(C)C)C(=O)N[C@H](C(=O)N[C@@H](CCC(=O)O)C(N)=O)C(C)C)NC(=O)[C@H](CCC(N)=O)NC(=O)[C@H](CC(C)C)NC(=O)[C@H](CC(C)C)NC1=O)[C@@H](C)O)C(C)C (stereo not given in full) | 18.9% (inactive) |
| Oc1ccc(/C=N/N=C2c3ccccc3-c3ccccc32)c(O)c1 | 66.1% (inactive) |
| C[C@@H](C[C@H](CCO)c1ccccc1)c1ccc2ccccc2c1 | -94.3% (active) |

Source: PubChem BioAssay (NCI)
